# Reference: PubChem BioAssay (NCATS)
# Records with an inconclusive call do not appear. A call without a number means that no potency is given here. Unmarked numbers belong to inactive results. The source made the active and inactive calls. Calls come from the whole dose curve; as a rule, active = well fitted inhibition curve with a large enough effect; inconclusive = small, poorly fitted or top-dose-only effect; inactive = flat fitted curve, though single readings scatter.
# Key:
# [1] = qHTS profiling for inhibitors of Plasmodium falciparum proliferation (AID 504749); note: nearly all actives have a fitted effect of over 60% in size; conditions: P. falciparum in erythrocytes, SYBR Green DNA, 72 h
# Outline: (§1)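 SYBR Green fluorescence of parasite DNA, read after lysis and overnight dark incubation, measured growth over 72 h in erythrocyte culture at 0.3% parasitemia and 2.5% hematocrit. Data normalised to DMSO and 0.29 uM artemisinin, with plate-drift correction.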
# [2] = tested on: 3D7; test: as above; conditions: P. falciparum in erythrocytes, SYBR Green DNA, 72 h; series mostly up to 28.7 µM
# Outline: as §1
# [3] = tested on: AA1029; test: as above; conditions: P. falciparum in erythrocytes, SYBR Green DNA, 72 h; series mostly up to 28.7 µM
# Outline: as §1
# [4] = tested on: AS120; test: as above; conditions: P. falciparum in erythrocytes, SYBR Green DNA, 72 h; series mostly up to 28.7 µM
# Outline: as §1
# [5] = tested on: ATS189; test: as above; conditions: P. falciparum in erythrocytes, SYBR Green DNA, 72 h; series mostly up to 28.7 µM
# Outline: as §1
# [6] = tested on: ATS95; test: as above; conditions: P. falciparum in erythrocytes, SYBR Green DNA, 72 h; series mostly up to 28.7 µM
# Outline: as §1
# [7] = tested on: C2A; test: as above; conditions: P. falciparum in erythrocytes, SYBR Green DNA, 72 h; series mostly up to 28.7 µM
# Outline: as §1
# [8] = tested on: CP185; test: as above; conditions: P. falciparum in erythrocytes, SYBR Green DNA, 72 h; series mostly up to 28.7 µM
# Outline: as §1
# [9] = tested on: CP191; test: as above; conditions: P. falciparum in erythrocytes, SYBR Green DNA, 72 h; series mostly up to 28.7 µM
# Outline: as §1
# [10] = tested on: CP192; test: as above; conditions: P. falciparum in erythrocytes, SYBR Green DNA, 72 h; series mostly up to 28.7 µM
# Outline: as §1
# [11] = tested on: CP194; test: as above; conditions: P. falciparum in erythrocytes, SYBR Green DNA, 72 h; series mostly up to 28.7 µM
# Outline: as §1
# [12] = tested on: CP201; test: as above; conditions: P. falciparum in erythrocytes, SYBR Green DNA, 72 h; series mostly up to 28.7 µM
# Outline: as §1
# [13] = tested on: CP203; test: as above; conditions: P. falciparum in erythrocytes, SYBR Green DNA, 72 h; series mostly up to 28.7 µM
# Outline: as §1
# [14] = tested on: CP211; test: as above; conditions: P. falciparum in erythrocytes, SYBR Green DNA, 72 h; series mostly up to 28.7 µM
# Outline: as §1
# [15] = tested on: CP215; test: as above; conditions: P. falciparum in erythrocytes, SYBR Green DNA, 72 h; series mostly up to 28.7 µM
# Outline: as §1
# [16] = tested on: CP217; test: as above; conditions: P. falciparum in erythrocytes, SYBR Green DNA, 72 h; series mostly up to 28.7 µM
# Outline: as §1
# [17] = tested on: CP237; test: as above; conditions: P. falciparum in erythrocytes, SYBR Green DNA, 72 h; series mostly up to 28.7 µM
# Outline: as §1
# [18] = tested on: CP238; test: as above; conditions: P. falciparum in erythrocytes, SYBR Green DNA, 72 h; series mostly up to 28.7 µM
# Outline: as §1
# [19] = tested on: CP247; test: as above; conditions: P. falciparum in erythrocytes, SYBR Green DNA, 72 h; series mostly up to 28.7 µM
# Outline: as §1
# [20] = tested on: 7G8; test: as above; conditions: P. falciparum in erythrocytes, SYBR Green DNA, 72 h; series mostly up to 28.7 µM
# Outline: as §1
# [21] = at 28.7 µM (top of the series), parasite line A
# [22] = at 28.7 µM (top of the series), parasite line B
# Potency is the fitted concentration of half-maximal effect.
structure (smiles),measurement,setting,value
C[C@H]1C[C@H]2[C@@H]3CCC4=CC(=O)C=C[C@]4(C)[C@@]3(Cl)[C@@H](O)C[C@]2(C)[C@@]1(O)C(=O)CO,"activity, negative = inhibition",[1]; [21],2.21%
same,"activity, negative = inhibition",[1]; [22],13.1%
same,Potency,[2],inactive
same,Potency,[3],inactive
same,Potency,[4],inactive
same,Potency,[5],inactive
same,Potency,[6],inactive
same,Potency,[7],inactive
same,Potency,[8],inactive
same,Potency,[9],inactive
same,Potency,[10],inactive
same,Potency,[11],inactive
same,Potency,[12],inactive
same,Potency,[13],inactive
same,Potency,[14],inactive
same,Potency,[15],inactive
same,Potency,[16],inactive
same,Potency,[17],inactive
same,Potency,[18],inactive
same,Potency,[19],inactive
Cc1cccc(C)c1NC(=O)CN1CCN(CCCC(c2ccc(F)cc2)c2ccc(F)cc2)CC1,"activity, negative = inhibition","[1]; at 12.8 µM (top of the series), parasite line A",-9.2%
same,"activity, negative = inhibition","[1]; at 12.8 µM (top of the series), parasite line B",-3.17%
same,Potency,[20],4.47 µM (active)
same,Potency,[4],3.98 µM (active)
same,Potency,[7],inactive
same,Potency,[8],inactive
same,Potency,[9],inactive
same,Potency,[10],inactive
same,Potency,[12],inactive
same,Potency,[14],inactive
same,Potency,[15],inactive
same,Potency,[18],inactive
same,Potency,[19],inactive
CCN1CCCC1=O,"activity, negative = inhibition",[1]; [21],3.13%
same,"activity, negative = inhibition",[1]; [22],11.2%
same,Potency,[2],inactive
same,Potency,[3],inactive
same,Potency,[4],inactive
same,Potency,[5],inactive
same,Potency,[6],inactive
same,Potency,[7],inactive
same,Potency,[8],inactive
same,Potency,[9],inactive
same,Potency,[10],inactive
same,Potency,[11],inactive
same,Potency,[12],inactive
same,Potency,[13],inactive
same,Potency,[14],inactive
same,Potency,[15],inactive
same,Potency,[16],inactive
same,Potency,[17],inactive
same,Potency,[18],inactive
same,Potency,[19],inactive
CNCCC(Oc1ccccc1C)c1ccccc1 (configuration not stated),"activity, negative = inhibition",[1]; [21],4.27%
same,"activity, negative = inhibition",[1]; [22],4.69%
same,Potency,[2],inactive
same,Potency,[5],inactive
same,Potency,[6],inactive
same,Potency,[7],inactive
same,Potency,[8],inactive
same,Potency,[9],inactive
same,Potency,[10],inactive
same,Potency,[12],inactive
same,Potency,[14],inactive
same,Potency,[17],inactive
COc1cc2c(cc1OC)C(=O)C(CC1CCN(Cc3ccccc3)CC1)C2 (configuration not stated),"activity, negative = inhibition",[1]; [21],-29.4%
same,"activity, negative = inhibition",[1]; [22],5.51%
same,Potency,[2],inactive
same,Potency,[4],inactive
same,Potency,[6],inactive
same,Potency,[9],8.91 µM (active)
same,Potency,[10],inactive
same,Potency,[11],inactive
same,Potency,[12],inactive
same,Potency,[13],inactive
same,Potency,[14],inactive
same,Potency,[15],inactive
same,Potency,[17],inactive
same,Potency,[19],inactive
CN(C)CCOc1ccccc1Cc1ccccc1,"activity, negative = inhibition",[1]; [21],-13.9%
same,"activity, negative = inhibition",[1]; [22],-12.1%
same,Potency,[2],inactive
same,Potency,[3],7.94 µM (active)
same,Potency,[4],1.78 µM (active)
same,Potency,[10],inactive
same,Potency,[12],inactive
same,Potency,[17],3.16 µM (active)
same,Potency,[18],7.94 µM (active)
Cc1cc(O)c(C(C)C)cc1Cl,"activity, negative = inhibition",[1]; [21],0.647%
same,"activity, negative = inhibition",[1]; [22],11.2%
same,Potency,[2],inactive
same,Potency,[3],inactive
same,Potency,[4],inactive
same,Potency,[5],inactive
same,Potency,[6],inactive
same,Potency,[7],inactive
same,Potency,[8],inactive
same,Potency,[9],inactive
same,Potency,[10],inactive
same,Potency,[11],inactive
same,Potency,[12],inactive
same,Potency,[13],inactive
same,Potency,[14],inactive
same,Potency,[15],inactive
same,Potency,[16],inactive
same,Potency,[17],inactive
same,Potency,[18],inactive
same,Potency,[19],inactive
C#C[C@]1(O)CC[C@H]2[C@@H]3CCc4cc(OC5CCCC5)ccc4[C@H]3CC[C@@]21C,"activity, negative = inhibition",[1]; [21],-10.1%
same,"activity, negative = inhibition",[1]; [22],-11.7%
same,Potency,[2],inactive
same,Potency,[3],inactive
same,Potency,[5],inactive
same,Potency,[7],inactive
same,Potency,[8],inactive
same,Potency,[10],inactive
same,Potency,[11],inactive
same,Potency,[12],inactive
same,Potency,[13],inactive
same,Potency,[14],inactive
same,Potency,[15],inactive
same,Potency,[16],inactive
same,Potency,[17],inactive
same,Potency,[18],inactive
same,Potency,[19],inactive
CC(C)N=C(N)/N=C(\N)Nc1ccc(Cl)cc1,Potency,[1]; parasite line A,1.12 µM (active)
same,Potency,[1]; parasite line B,1.58 µM (active)
same,Potency,[6],inactive
same,Potency,[7],inactive
same,Potency,[9],1 µM (active)
same,Potency,[10],inactive
same,Potency,[18],inactive
Clc1ccc2c(c1)CCc1cccnc1C2=C1CCNCC1,"activity, negative = inhibition",[1]; [21],-8.94%
same,"activity, negative = inhibition",[1]; [22],-21.2%
same,Potency,[7],inactive
same,Potency,[8],inactive
same,Potency,[19],inactive
Cc1c(C)n(Cc2ccccc2)c2ccc(C(=O)OCCN(C)C)cc12,"activity, negative = inhibition",[1]; [21],11.1%
same,"activity, negative = inhibition",[1]; [22],-2.16%
same,Potency,[2],inactive
same,Potency,[3],inactive
same,Potency,[4],inactive
same,Potency,[5],inactive
same,Potency,[6],inactive
same,Potency,[7],inactive
same,Potency,[8],inactive
same,Potency,[9],inactive
same,Potency,[10],inactive
same,Potency,[11],inactive
same,Potency,[13],inactive
same,Potency,[14],inactive
same,Potency,[16],inactive
same,Potency,[17],inactive
same,Potency,[18],inactive
same,Potency,[19],inactive
Oc1c(I)cc(Cl)c2cccnc12,Potency,[1]; parasite line A,8.91 µM (active)
same,Potency,[1]; parasite line B,8.91 µM (active)
same,Potency,[2],inactive
same,Potency,[4],10 µM (active)
same,Potency,[5],12.6 µM (active)
same,Potency,[6],inactive
same,Potency,[7],11.2 µM (active)
same,Potency,[8],11.2 µM (active)
same,Potency,[9],11.2 µM (active)
same,Potency,[11],inactive
same,Potency,[12],inactive
same,Potency,[13],inactive
same,Potency,[14],inactive
same,Potency,[16],8.91 µM (active)
same,Potency,[17],inactive
same,Potency,[18],11.2 µM (active)
same,Potency,[19],12.6 µM (active)
